Compounds with a hit are over-represented: about 7.2% of the library has one in this group of screens.
Efflux pump inh: blocks antifungal efflux pumps in multiplex yeast assay; S. cerevisiae Candida pump triplex, Nile Red efflux; inhibition, % at 10 µM; 0.44% of 330,000 active; AID 485275;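 active means plate passing quality check with inhibition over a set limit, or well fluorescence over plate mean plus 4 SD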;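 further: Nile Red retained in pooled yeast measured as flow cytometry median fluorescence; higher means more Nile Red kept so more efflux inhibition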
VLA-4 inh: inhibition in a human VLA-4 binding assay. 0.2% of 330,000 active. P13612. VLA-4 expressing cells, ligand binding flow cytometry. inhibition, % (about 7 µM as worked out from the volumes in the protocol); in the data active means inhibition above about 50%
Bfl-1 A1 inh: inhibitors of the anti-apoptotic protein A1, read as caspase activation; MEF A1-2A-BIM cells, Caspase-Glo 3/7 luminescence, 3 h; percent of clofoctol response, vehicle zero; caspase activation, % (concentration not given with the values); 0.066% of 330,000 active; AID 2462;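 active means over half of replicate activation scores above 10%, or exactly half above 10 with the replicate mean above 10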
ALR H2O2 inh: human ALR oxidase inhibition via reduced H2O2. P55789. purified ALR, DTT oxidation, H2O2 HRP-luminol luminescence. inhibition, % (concentration not given with the values). 3.8% of 290,000 active;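 active means mean replicate inhibition above about 79%, with every replicate also reaching it, limit read from the data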
Mot1-301 SUMO: inhibitors of SUMOylation pathway: yeast Mot1-301 growth rescue; S. cerevisiae Mot1-301 growth rescue, ATP luminescence, 38.5C; percent above DMSO median, 100 means doubled; growth rescue, % at 18.8 µM; 1% of 320,000 active; AID 2716;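 active means every valid replicate shows activation above 250% relative to neutral control wells; inactive means the rest, any valid replicate at or below 250%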
AHR activator: human AHR activation; P35869; AHR-responsive luciferase reporter cells, luminescence; activation, % at 5 µM; 2.5% of 320,000 active; AID 2796; in the data active means activation above about 47%
Target sequence (P35869 whole entry, looked up): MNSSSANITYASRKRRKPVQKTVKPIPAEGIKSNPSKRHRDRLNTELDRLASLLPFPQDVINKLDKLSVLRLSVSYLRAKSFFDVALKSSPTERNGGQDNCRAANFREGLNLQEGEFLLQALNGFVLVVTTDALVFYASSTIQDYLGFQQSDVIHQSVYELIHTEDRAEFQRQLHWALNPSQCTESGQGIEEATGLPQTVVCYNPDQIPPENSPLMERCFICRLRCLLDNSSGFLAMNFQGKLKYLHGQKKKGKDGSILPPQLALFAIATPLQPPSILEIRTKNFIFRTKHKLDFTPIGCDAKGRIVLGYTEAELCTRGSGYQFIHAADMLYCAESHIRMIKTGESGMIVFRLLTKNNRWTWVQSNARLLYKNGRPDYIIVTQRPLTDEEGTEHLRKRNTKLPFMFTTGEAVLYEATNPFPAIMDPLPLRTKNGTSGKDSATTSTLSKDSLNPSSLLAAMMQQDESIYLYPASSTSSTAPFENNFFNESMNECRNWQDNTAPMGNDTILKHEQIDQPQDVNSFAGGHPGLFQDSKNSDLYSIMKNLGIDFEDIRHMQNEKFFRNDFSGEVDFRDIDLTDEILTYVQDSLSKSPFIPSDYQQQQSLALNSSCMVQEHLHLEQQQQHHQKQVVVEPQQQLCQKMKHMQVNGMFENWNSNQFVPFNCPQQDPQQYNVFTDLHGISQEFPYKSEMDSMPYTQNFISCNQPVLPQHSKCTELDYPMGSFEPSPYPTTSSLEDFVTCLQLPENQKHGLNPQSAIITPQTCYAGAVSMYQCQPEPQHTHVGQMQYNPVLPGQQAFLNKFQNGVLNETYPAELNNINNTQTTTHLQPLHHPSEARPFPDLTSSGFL
VLA-4 mod pick: confirmation of allosteric modulators of human VLA-4 integrin; U937 cells, HUTS-21 LIBS mAb binding, flow cytometry; LDV ligand present at threefold Kd; 2% of 1,300 active; inhibition, % at 6.7 µM; shares compounds with VLA-4 inh; in the data active means inhibition above about 40%
A number is an active result.

How did CCOc1ccc(N(C)S(=O)(=O)c2ccc3[nH]cc(C(=O)NCCOC)c(=O)c3c2)cc1 do in these assays?
Efflux pump inh: inactive; VLA-4 inh: inactive; Bfl-1 A1 inh: inactive; ALR H2O2 inh: inactive; Mot1-301 SUMO: inactive; AHR activator: inactive

What do the screens show for `Cc1cc(Oc2ccccc2)nc(SCC(=O)Nc2ccccc2)n1`?
Efflux pump inh: inactive; VLA-4 inh: 70; Bfl-1 A1 inh: inactive; ALR H2O2 inh: inactive; Mot1-301 SUMO: inactive; AHR activator: inactive; VLA-4 mod pick: inactive

Results for CCC(COC(=O)Nc1cccc(C)c1)NC(=O)OCC(C)C (stereo not given) ?
Efflux pump inh: inactive; VLA-4 inh: 94.5; Bfl-1 A1 inh: inactive; ALR H2O2 inh: inactive; Mot1-301 SUMO: inactive; AHR activator: inactive; VLA-4 mod pick: inactive

What do the screens show for `N#Cc1c(SCC(=O)O)nc(-c2ccccc2)c2c1CCCC2`?
Efflux pump inh: inactive; VLA-4 inh: 94.5; Bfl-1 A1 inh: inactive; ALR H2O2 inh: inactive; Mot1-301 SUMO: inactive; AHR activator: inactive; VLA-4 mod pick: inactive

Results for CC(C)c1ccc(NC(=O)C(c2ccccc2)N2CC(=O)Nc3ccccc32)cc1 (stereo not given) ?
Efflux pump inh: inactive; VLA-4 inh: 71.8; Bfl-1 A1 inh: inactive; ALR H2O2 inh: inactive; Mot1-301 SUMO: inactive; AHR activator: inactive; VLA-4 mod pick: inactive

How did COc1cccc(OC)c1OCCCCc1c(C)n[nH]c1C do in these assays?
Efflux pump inh: inactive; VLA-4 inh: 58.6; Bfl-1 A1 inh: inactive; ALR H2O2 inh: inactive; Mot1-301 SUMO: inactive; AHR activator: inactive; VLA-4 mod pick: inactive

What do the screens show for `O=C(c1ccccc1)c1cc([N+](=O)[O-])ccc1N1CCOCC1`?
Efflux pump inh: inactive; VLA-4 inh: inactive; Bfl-1 A1 inh: inactive; ALR H2O2 inh: inactive; Mot1-301 SUMO: inactive; AHR activator: inactive; VLA-4 mod pick: inactive

How did COc1cc(OC)cc(C(=O)NC(C(=O)N2CCc3ccccc3C2)C(C)C)c1 (stereo not given) do in these assays?
Efflux pump inh: inactive; VLA-4 inh: 50; Bfl-1 A1 inh: inactive; ALR H2O2 inh: inactive; Mot1-301 SUMO: inactive; AHR activator: inactive; VLA-4 mod pick: inactive

How did O=C(c1ccc(Br)cc1)c1cc([N+](=O)[O-])ccc1N1CCOCC1 do in these assays?
Efflux pump inh: inactive; VLA-4 inh: inactive; Bfl-1 A1 inh: inactive; ALR H2O2 inh: inactive; Mot1-301 SUMO: inactive; AHR activator: inactive; VLA-4 mod pick: inactive

What do the screens show for `COCCn1c(=O)[nH]c2cc(C(=O)N3CCN(c4cccc(C)c4C)CC3)ccc2c1=O`?
Efflux pump inh: inactive; VLA-4 inh: inactive; Bfl-1 A1 inh: inactive; ALR H2O2 inh: inactive; Mot1-301 SUMO: inactive; AHR activator: inactive

Results for Cc1ccc(C(=O)N2CC(C)CC(C)C2)cc1NC1=NC2CS(=O)(=O)CC2S1 (stereo not given) ?
Efflux pump inh: inactive; VLA-4 inh: inactive; Bfl-1 A1 inh: inactive; ALR H2O2 inh: inactive; Mot1-301 SUMO: inactive; AHR activator: inactive; VLA-4 mod pick: inactive

Results for CCN(C[C@H]1N[C@@](Cc2ccccc2)(C(=O)OC)[C@H]2C(=O)N(Cc3ccccc3)C(=O)[C@@H]12)C(=O)c1ccc(F)cc1 ?
Efflux pump inh: inactive; VLA-4 inh: inactive; AHR activator: inactive; VLA-4 mod pick: inactive

How did CC(=O)NN1C(=O)/C(=C2/Sc3ccccc3N2C)SC1=S do in these assays?
Efflux pump inh: inactive; VLA-4 inh: inactive; Bfl-1 A1 inh: inactive; Mot1-301 SUMO: inactive; AHR activator: inactive; VLA-4 mod pick: inactive

What do the screens show for `CCN1CCN(C(=O)C2CCN(c3nnc(-n4c(C)ccc4C)s3)CC2)CC1`?
Efflux pump inh: inactive; VLA-4 inh: inactive; Bfl-1 A1 inh: inactive; ALR H2O2 inh: inactive; Mot1-301 SUMO: inactive; AHR activator: inactive

Results for Cc1cc(C)cc(N(CC(=O)N2CCc3ccccc32)S(=O)(=O)c2c(C)noc2C)c1 ?
Efflux pump inh: inactive; VLA-4 inh: inactive; Bfl-1 A1 inh: inactive; ALR H2O2 inh: inactive; Mot1-301 SUMO: inactive; AHR activator: inactive; VLA-4 mod pick: inactive

What do the screens show for `CCN1CCN(CC(O)COc2ccc(C)c(C)c2)CC1` (stereo not given)?
Efflux pump inh: inactive; VLA-4 inh: 92.2; Bfl-1 A1 inh: inactive; ALR H2O2 inh: inactive; Mot1-301 SUMO: inactive; AHR activator: inactive; VLA-4 mod pick: inactive
